The list is not random: actives were taken first. Their share in the collection is about 27%.
CYP2C19 activ: activators of human cytochrome P450 2C19; recombinant CYP2C19, luciferin-H EGE luminescence; active compounds read high; 0 = fully inhibited enzyme, 1 = untreated enzyme; P33261; activation factor at 5 µM; AID 1025; 96,000 tested, under 10 active;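 active = activation factor of at least 2 at 5 µM in the primary screen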
Target sequence (P33261 whole entry, looked up): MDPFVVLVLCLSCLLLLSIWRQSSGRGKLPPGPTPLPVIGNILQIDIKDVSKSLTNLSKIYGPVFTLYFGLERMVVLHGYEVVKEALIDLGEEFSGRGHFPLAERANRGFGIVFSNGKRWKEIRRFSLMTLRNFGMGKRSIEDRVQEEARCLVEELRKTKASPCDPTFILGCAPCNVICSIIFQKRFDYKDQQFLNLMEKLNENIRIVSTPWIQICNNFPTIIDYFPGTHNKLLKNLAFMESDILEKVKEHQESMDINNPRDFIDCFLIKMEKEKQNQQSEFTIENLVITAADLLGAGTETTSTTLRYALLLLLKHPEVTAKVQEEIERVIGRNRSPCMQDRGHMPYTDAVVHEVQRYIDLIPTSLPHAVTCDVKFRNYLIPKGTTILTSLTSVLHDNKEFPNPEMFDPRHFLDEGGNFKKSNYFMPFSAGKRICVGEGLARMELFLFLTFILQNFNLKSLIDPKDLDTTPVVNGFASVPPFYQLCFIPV
sEH activator: activators of human soluble epoxide hydrolase; hit rate 0.04% among 91,000; purified human sEH enzymatic activity, activator screen; activation, % at 2 µM; P34913; in the data active = activation above about 37%
CYP2C19 inhib: blocks human cytochrome P450 2C19; CYP2C19 Supersomes, luciferin-H EGE luminescence, 30 min; AID 778; hit rate 21% among 96,000; inhibition, % at 5 µM;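 active = CYP2C19 inhibition above a set limit at 5 µM in the primary screen, cut at about 50% in these data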
CYP2C9 inh: human CYP2C9 inhibition; P11712; CYP2C9 Supersomes, luciferin-H conversion, luminescence; inhibition, % at 5 µM; hit rate 20% among 96,000; AID 777;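 active = blocking of liver enzyme CYP2C9 beyond about 50% at 5 µM, limit read from the data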
CYP2C9 act: activators of human CYP2C9; recombinant CYP2C9, luciferin-H conversion, luminescence; active compounds read high; factor 1 = untreated enzyme, 0 = blocked; hit rate 1.4% among 96,000; AID 1024; P11712; activation factor at 5 µM;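 active = activation factor of 2 or more for CYP2C9 at a 5 µM dose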
sEH inhibitor: soluble epoxide hydrolase (human) inhibition | recombinant human sEH enzymatic activity assay | inhibition, % at 2 µM | hit rate 0.34% among 91,000; in the data active = inhibition above about 80%
Numbers stand for hits; n = inactive; x = no result given.

SMILES | CYP2C19 activ | sEH activator | CYP2C19 inhib | CYP2C9 inh | CYP2C9 act | sEH inhibitor
Cc1ccc(-c2nn(-c3ccccc3)cc2C=C2C(=O)CC(C)(C)CC2=O)cc1 | x | n | x | x | x | n
O=C(NCCCn1ccnc1)c1cc2nc(-c3ccc(Br)cc3)cc(C(F)(F)F)n2n1 | x | n | x | x | x | n
COc1ccc(-c2nn(C)c3sc(C(=O)NCc4ccco4)cc23)cc1OC | n | x | n | n | n | x
Cc1ccc(S(=O)(=O)N2CCCC2C(=O)N(C)Cc2cccs2)cc1 (stereo unspecified) | n | n | n | n | n | n
Cc1ccc(C(=O)CSc2nnc(-c3c[nH]c4ccccc34)o2)cc1 | n | n | n | 53.1 | n | n
CCOC(=O)c1[nH]c(C)c(C(=O)O)c1C | n | n | n | n | n | n
CC1=C(C(=O)OCC(C)C)C(c2ccsc2)NC(=O)N1 (stereo unspecified) | n | n | 65 | 52 | n | n
COc1ccc2c(c1)C(C)CC(C)(C)N2C(=O)CSc1nc2ccccc2s1 (stereo unspecified) | n | x | 71 | 54 | n | x
COc1ccc(/C=N/NC(=O)C(Cc2c[nH]c3ccccc23)NC(=O)OCC(C)C)cc1[N+](=O)[O-] (stereo unspecified) | n | n | n | n | n | n
N#Cc1ccccc1OCC(=O)OCC(=O)c1ccc2c(c1)NC(=O)CO2 | n | x | 66.9 | 59.1 | n | x
Cc1noc(NS(=O)(=O)c2ccc(N3C(=O)c4ccccc4C3=O)cc2)c1C | n | n | n | n | n | n
CC(C)c1nnc(NC(=O)c2c(O)c3cccc4c3n(c2=O)CCC4)s1 | n | n | n | 62.6 | n | n
CCc1ccc(C2=CC(c3cc(Br)ccc3F)n3ncnc3N2)cc1 (stereo unspecified) | x | n | x | x | x | n
Cc1cc(S(=O)(=O)NCCN2CCOCC2)c(C)s1 | n | n | n | n | n | n
Cc1c(C(C)NC(=O)Nc2ccc(F)cc2F)cnn1C (stereo unspecified) | n | n | n | n | n | n
COc1ccccc1N1CCN(CC(=O)c2c(C)[nH]c3ccccc23)CC1 | n | x | 87 | n | n | x
CC(C)(C)NS(=O)(=O)c1ccc2nc(NC(=O)Cc3cccs3)sc2c1 | n | n | 50 | 88 | n | n
CC1(C)CC(=O)C(C=NCCN2CCN(C(=S)Nc3ccc(F)cc3)CC2)=C(O)C1 | n | n | 75 | n | n | n
O=S(=O)(c1ccccc1Cl)N1CCCC1c1nc(-c2ccccc2Cl)no1 (stereo unspecified) | n | n | 58 | n | n | n
COc1ccccc1OCCCn1c(=O)oc2ccccc21 | n | n | 99.5 | n | n | n
O=S(=O)(Nc1cccc2nsnc12)c1ccccc1 | n | n | 71.4 | 85.8 | n | n
Cc1cc(/C=C2/SC(=S)N(c3cccc(C(F)(F)F)c3)C2=O)c(C)n1-c1cccnc1 | x | n | x | x | x | n
S=c1[nH]ncn1-c1ccccn1 | n | n | n | n | n | n
Fc1ccc(C2CC(c3ccco3)n3ncnc3N2)cc1 (stereo unspecified) | x | n | x | x | x | n
O=C(/N=C1\NC(=O)C(F)(C(F)(F)F)S1)NC1CCCCC1 (stereo unspecified) | n | x | n | 85 | n | x
SMILES | CYP2C19 activ | sEH activator | CYP2C19 inhib | CYP2C9 inh | CYP2C9 act | sEH inhibitor
CC1(c2ccccc2)NC(=O)N(CCOc2ccccc2)C1=O (stereo unspecified) | n | x | 65 | n | n | x
CC(C)COP(=O)(c1ccc(N(C)C)cc1)C(O)c1ccccc1F (stereo unspecified) | n | n | n | n | n | n
CCN(C(=O)CSc1nnc(NC2CCCCC2)s1)C1CCS(=O)(=O)C1 (stereo unspecified) | n | n | n | n | n | n
COC(=O)c1cc(Br)c(=O)n(CCC2=CCCCC2)c1 | n | n | 96 | 85 | n | n
COc1ccc(/C(C)=N/NC(=O)c2ccc(N(C)C)cc2)cc1 | n | n | n | n | n | n
CCc1ccc(C(=O)CSc2n[nH]c(C)n2)cc1 | n | x | 89 | n | n | x
O=C(Nc1nc(-c2ccc(Cl)cc2)cs1)c1cccnc1 | n | n | 61.0 | n | n | n
CCOc1ccc(-c2nnc(-c3cccs3)o2)cc1 | n | n | n | n | n | n
COc1ccc2c(c1)c(=O)oc1c(C)c(OCC(=O)N3CCc4ccccc4C3)ccc12 | n | n | n | 62.5 | n | n

Screens (PubChem BioAssay)
